# Test results reported in PubChem BioAssay (NCI).
# About 79,000 compounds went through this panel and 15% of them were active in at least one assay; those are over-represented in the sample as a whole. Unmarked numbers belong to inactive results. The source made the active and inactive calls. No stated cut-off is given here; in the data, active means growth inhibition above about 70%; inactive means the rest.
# Tests used:
# [1] = NCI Yeast Anticancer Drug Screen. Data for the rad50 strain (AID 155);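 further: 0% = growth of vehicle-only cultures of the same strain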; details: S. cerevisiae rad50 strain growth inhibition, hits give high values
# Outline: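 Vehicle-treated cultures provide the reference for the growth inhibition reported for compound-exposed, repair-deficient yeast.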
# [2] = NCI Yeast Anticancer Drug Screen. Data for the mec2-1 strain (AID 157); details: S. cerevisiae mec2-1 strain, hits give high values
# Outline: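 Test agents were screened against the mec2-1 yeast strain, with defined DNA repair or cell cycle alteration. Growth was scored as inhibition against vehicle-only controls.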
# [3] = NCI Yeast Anticancer Drug Screen. Data for the sgs1 mgt1 strain (AID 161);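 further: 0% = growth of cultures given vehicle only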; details: S. cerevisiae sgs1 mgt1 strain, hits give high values
# Outline: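 Inhibition of yeast growth, normalised to vehicle-treated controls, is reported for a strain bearing genetic alterations in DNA damage repair.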
# [4] = NCI Yeast Anticancer Drug Screen. Data for the cln2 rad14 strain (AID 165);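 further: 0% = growth equal to vehicle treated cultures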; details: S. cerevisiae cln2 rad14 strain, hits give high values
# Outline: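 Growth of compound-exposed yeast (cln2 rad14 genotype) measured and expressed as inhibition relative to vehicle.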
# [5] = NCI Yeast Anticancer Drug Screen. Data for the bub3 strain (AID 167); details: S. cerevisiae bub3 mutant strain, hits give high values
# Outline: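 Mutant yeast screening strain plus compound; vehicle-treated cultures serve as the 0% inhibition reference.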
# [6] = NCI Yeast Anticancer Drug Screen. Data for the mlh1 rad18 strain (AID 175); details: S. cerevisiae mlh1 rad18 strain growth inhibition, hits give high values
# Outline: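 In this whole-cell yeast screen, a strain with altered DNA damage repair is challenged with compound, and its growth is measured against matched vehicle-treated controls.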
# [7] = at 5.0 µM (retest, dose inferred, filed as 0.5)
# [8] = at 50.0 µM (retest, dose inferred, filed as 5.0)
Compound,"growth inhibition [1, 7]","growth inhibition [1, 8]",growth inhibition ([1]; at 50.0 µM),"growth inhibition [2, 7] [%]","growth inhibition [2, 8]",growth inhibition ([2]; at 50.0 µM),"growth inhibition [3, 7]","growth inhibition [3, 8]",growth inhibition ([3]; at 50.0 µM),"growth inhibition [4, 7] [%]","growth inhibition [4, 8]",growth inhibition ([4]; at 50.0 µM),"growth inhibition [5, 7]","growth inhibition [5, 8]",growth inhibition ([5]; at 50.0 µM),"growth inhibition [6, 7]","growth inhibition [6, 8]",growth inhibition ([6]; at 50.0 µM)
Cc1ccc(-c2c(C#N)c(-c3ccccc3)n(NS(=O)(=O)c3ccc(C)cc3)c(=O)c2C#N)cc1,26%,73% (active),73.5% (active),28,67%,79.1% (active),35%,70% (active),81% (active),52,68%,80.8% (active),51%,70% (active),81.7% (active),34%,72% (active),77.2% (active)
CC(C)(C)C(=O)CC(=O)C(F)(F)C(F)(F)C(F)(F)F.CC(C)(C)C(=O)CC(=O)C(F)(F)C(F)(F)C(F)(F)F.CC(C)(C)C(=O)CC(=O)C(F)(F)C(F)(F)C(F)(F)F.[Fe],21%,85% (active),38.5%,5,88% (active),9.3%,43%,88% (active),74.9% (active),13,91% (active),19.8%,-1%,37%,-1.15%,32%,93% (active),84.5% (active)
O=[N+]([O-])c1ccc(-[n+]2ccc3ccccc3c2)c([N+](=O)[O-])c1,14%,78% (active),72.4% (active),8,80% (active),52.3%,11%,79% (active),82.4% (active),10,61%,37.4%,6%,59%,78% (active),40%,90% (active),81.6% (active)
COc1cc(OC)cc(C2OC3=C(Nc4ccc([N+](=O)[O-])cc4N3)C2=O)c1 (configuration not stated),2%,60%,86.8% (active),10,40%,59.8%,30%,50%,81.1% (active),11,29%,57%,24%,16%,51.2%,-4%,49%,82.4% (active)
C[n+]1c(-c2ccc(/C=N/NC(=O)C(=O)N/N=C/c3ccc(-c4cn5ccccc5[n+]4C)cc3)cc2)cn2ccccc21,59%,95% (active),89.8% (active),63,97% (active),92.1% (active),69%,98% (active),88.6% (active),28,91% (active),84.7% (active),64%,98% (active),91% (active),70% (active),98% (active),89.5% (active)
CCCCCCCCCCCCCCCCNc1ccn(C2CC(OP(=O)(O)OCC3OC(n4cc(CC)c(=O)[nH]c4=O)CC3O)C(CO)O2)c(=O)n1 (configuration not stated),73% (active),97% (active),41.8%,26,97% (active),12.8%,94% (active),97% (active),58%,7,64%,39.5%,-19%,92% (active),11.8%,59%,87% (active),16.3%
S=c1nc(N2CCCCC2)ss1,41%,94% (active),95.2% (active),1,75% (active),66%,18%,93% (active),97.2% (active),17,70% (active),57.9%,17%,97% (active),46.5%,24%,94% (active),97.2% (active)
COc1ccc2c(c1)[n+]([O-])c(-c1ccccc1)c(N)[n+]2[O-],47%,98% (active),99.2% (active),40,99% (active),99.3% (active),73% (active),97% (active),99.2% (active),67,98% (active),98.8% (active),87% (active),99% (active),99.2% (active),82% (active),99% (active),99% (active)
Cn1c2c(c3ccccc31)CCN1C[C@@H]3CCCC[C@H]3C[C@@H]21,0%,55%,65%,0,2%,8.8%,-2%,-1%,74.4% (active),6,-6%,-58.1%,2%,0%,62.5%,0%,25%,30.1%
C=CCNC(=O)NC1=CSC2=NC(=O)C3(NN12)c1ccccc1-c1ccccc13,-1%,50%,76.7% (active),-13,48%,68.2%,-2%,63%,82.5% (active),0,83% (active),73.4% (active),-6%,66%,76.4% (active),-6%,64%,82.1% (active)
CCCCCCCCCCCC(=O)N1CCCC1,-1%,99% (active),99.4% (active),-10,100% (active),99.5% (active),3%,40%,96.8% (active),-3,99% (active),99.2% (active),-3%,99% (active),99.5% (active),7%,99% (active),99.5% (active)
O=Cc1ccc(O)c2ccccc12,-3%,66%,63.2%,1,47%,76.6% (active),-9%,85% (active),75.6% (active),1,23%,32.8%,-1%,78% (active),48%,-5%,88% (active),64.5%
CCOC(=O)[C@]12CCC[C@@]1(O)NC(=O)c1cnccc12,33%,99% (active),97.3% (active),13,99% (active),97.7% (active),15%,98% (active),97.4% (active),-1,7%,91.2% (active),-2%,9%,96.9% (active),0%,97% (active),97.3% (active)
NC1=CC(=O)c2ccccc2C1=O,18%,84% (active),94.5% (active),1,48%,62.3%,26%,57%,85.2% (active),9,33%,-1.65%,42%,93% (active),93.8% (active),31%,84% (active),95.5% (active)
CC(=O)c1c2c(cc3c1CC1(C3)Cc3ccc4c(c3C1=O)CCC4)CCC2 (configuration not stated),3%,1%,-0.85%,7,5%,17.2%,18%,7%,5.75%,15,16%,6.8%,12%,39%,55.2%,7%,6%,36.4%
CNc1ccc2c(c1)c1ccccc1n2C,11%,26%,71.3% (active),2,-67%,4.2%,3%,21%,40.1%,-1,-1%,65.5%,-1%,35%,74.5% (active),14%,34%,52%
CCCCCCCNc1ccc2c(cc1=O)C(NC(C)=O)CCc1cc(OC)c(OC)c(OC)c1-2 (configuration not stated),17%,96% (active),91.5% (active),8,98% (active),16.8%,9%,99% (active),98.8% (active),7,95% (active),30.8%,4%,97% (active),16.9%,13%,97% (active),7.55%
CCC(CC)COC(=O)C(C)=O,-2%,1%,-11.7%,2,0%,19.4%,1%,3%,18.1%,-1,-4%,25.6%,0%,5%,4.3%,-1%,2%,26.9%
COc1ccc(CN(C)c2c(C)ccc3ccccc23)cc1,10%,85% (active),5.3%,2,58%,-2.9%,2%,78% (active),23.3%,2,59%,-15.2%,1%,98% (active),79.6% (active),3%,78% (active),13.2%
